Screens (PubChem BioAssay)
An excerpt weighted towards active compounds, which were near 13% of everything screened.
Pf growth 96h = inhibits malaria parasite growth, 96 h. P. falciparum luciferase reporter growth, 96 h. Potency, µM (top dose mostly 28.7 µM), for inactives: at the highest dose activity change, negative = inhibition, hits mostly inhibitors. actives 6.9% (n = 320,000); note: potency is the fitted concentration of half-maximal effect
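Delayed-death screen, second-generation endpoint: infected erythrocytes, 2% hematocrit, 0.05% parasitemia final; 96 hours at 37 C, 5% CO2; luciferase detection reagent; luminescence decrease equals reduced growth.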
Pf growth 48h = P. falciparum growth inhibition at 48 hours (one generation); Potency, µM (top dose mostly 28.7 µM), for inactives: at the top dose activity change, negative = inhibition, actives largely listed as inhibitors; P. falciparum luciferase growth in erythrocytes, 48 h; actives 5.9% (n = 310,000); note: potency is the fitted concentration of half-maximal effect
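Erythrocytes infected with P. falciparum carrying an integrated firefly luciferase reporter (2% hematocrit, 0.1% parasitemia final) were exposed to compounds in RPMI 1640 with 0.5% Albumax at 37 C, 5% CO2. Growth inhibition was scored as reduced luminescence.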
HCV inh = HCV inhibition. Huh7.5.1 HCVcc-Cre infection, luciferase reporter, 44 h. Potency, µM (doses to about 41.8 µM), inactives show at the top dose activity change, negative = inhibition, hits mostly inhibitors. actives 3.4% (n = 340,000); note: potency is the fitted concentration of half-maximal effect
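Infectious HCVcc-Cre (~0.5 moi) was added to cells just after compound, with cells seeded 4 h earlier at 1,000 per well. Luciferase activity after 44 h culture reported infection; substrate was incubated 15 min at room temperature before reading.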
HCMV antiviral = inhibitors of human cytomegalovirus; AID 1259415; activity change, negative = inhibition, % at 57.5 µM; HFF cells, HCMV-luciferase reporter, 72 h; hits give low values; actives 4.5% (n = 410,000); in the data active = activity change below about -60%; inconclusive = no clear call, values can overlap the other calls; inactive = above about -39%
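Cell-based, HFFs, 1000 cells/well, 16 h 37C; cpds in DMSO + HCMV-luc, MOI 1 PFU/cell; 72 h 37C; OneGlo luminescence after 5 min RT; norm. to buffer vs Salinomycin 10uM.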
Active calls of the source: *; ? = inconclusive; . = not tested or not shown; ! = a repeat was not active; [ ] = remark or other dose. Unless noted, calls come from the whole dose curve; as a rule, active = well fitted inhibition curve with a large enough effect; inconclusive = small, poorly fitted or top-dose-only effect, or another doubt; inactive = no such curve, though single readings can be large or run the other way. % is set by controls: 0 for no effect and ±100 for the full control effect.

SMILES	Pf growth 96h	Pf growth 48h	HCV inh	HCMV antiviral
COc1ccc([N+](=O)[O-])cc1NC(=O)c1ccc(C)o1	-11.4%	9.6%	?	-103.0*
COc1ccc(S(=O)(=O)N(CC(=O)Nc2cccnc2)c2ccc(Cl)cc2)cc1	.	.	.	-103.7*
O=C(c1nc2ccccn2c1CNCCCn1ncc2ccccc21)N1CCOCC1	?	7.2%	20.2%	-1.6
COc1ccc(C)cc1NC(=O)C1CCCN(S(=O)(=O)c2cnc[nH]2)C1 (centres undefined)	11.7µM*	.	-0.6%	-60.8*
O=Cc1ccccc1C=O	-20.2%	-9.3%	.	.
Nc1c(Cl)ncnc1NCc1ccccc1	0.415µM*	-10.8%	?	?
COc1ccc(/C=C/C(=O)Nc2ccc3nc(N4CCC(C)CC4)cc(C)c3c2)cc1OC	.	.	.	-87.6*
C=CCNC(=O)/C(C#N)=C/c1c(N(Cc2ccccc2)Cc2ccccc2)nc2ccccn2c1=O	9.28µM*	5.22µM*	?	-8.5
COc1ccc(NC(=O)c2oc3ccccc3c2NC(=O)c2cc(=O)c3c(C)cc(C)cc3o2)cc1	.	.	.	3.9
C=CCn1c(SCC(=O)NC23CC4CC(CC(C4)C2)C3)nc2cc(C(=O)O)ccc2c1=O	4.65µM*	2.94µM*	8.3%	?
Cc1ccc(-c2nn(CC(=O)NC3CCCCC3)c3c2cnc2ccccc23)cc1	.	.	.	-4.0
CN(CC(=O)Nc1ccc(N2CCOCC2)cc1)C(=O)c1cc(S(=O)(=O)N(C)C)ccc1Cl	39.0%	-0.5%	13.2%	47.0
COc1ccc(-n2sc3ccc(F)cc3c2=O)cc1	144.2%	4.15µM*	2.82µM*	-5.1
COc1cccc(-c2ccc(NC(=O)C3CCCN(Cc4cc(C)[nH]n4)C3)cc2)c1 (centres undefined)	20.0%	?	?	?
Cn1c(-c2ccc(-c3ccccc3)cc2)c[nH]c1=S	?	5.22µM*	5.01µM*	?
O=C(Nc1ccc(-c2nc3cc(NC(=O)c4ccc(Cl)cc4)ccc3o2)cc1)c1ccc(Cl)cc1	.	.	.	16.3
CC(=O)Nc1ccc(NC2CCCCC2NS(=O)(=O)c2ccccc2)cc1 (centres undefined)	8.28µM*	-4.7%	19.8%	23.3
COc1ccc(C2=NOC(C(=O)Nc3ccc(C)cc3)C2)cc1OC (centres undefined)	-3.1%	.	-27.1%	8.2
CCn1c(CC(=O)Nc2ccc(Cl)c(Cl)c2)nnc1SCc1ccc(Cl)cc1	-7.1%	3.9%	9.4%	-100.3*
CCc1ccccc1Nc1nc(N)nc(COC(=O)C2CCN(C(=O)c3ccc(F)cc3)CC2)n1	?	11.7µM*	6.5%	-7.8
O=C(/C=C\c1ccccc1)NC1CC(=O)N(c2ccccc2)C1 (centres undefined)	.	.	.	36.9
COc1ccc(-c2n[nH]c3c2cnc2cc(OC)c(OC)cc23)cc1	.	.	.	-8.8
CCOc1ccc(C(=O)OCC(=O)N2CCOCC2)cc1OCC	19.8%	32.6%	-14.7%	14.0
CCOC(=O)C1=CCC(c2cc3ccc(OC)cc3n2C(=O)OC(C)(C)C)NC1 (centres undefined)	.	.	.	13.9
COc1ccc(Cc2c(N)nc(N)nc2N)cc1	7.6%	-5.5%	10.3%	-27.4
SMILES	Pf growth 96h	Pf growth 48h	HCV inh	HCMV antiviral
Cn1c(=O)cc(OCCCC(=O)NCc2ccccn2)c2ccccc21	55.3%	5.1%	14.0%	180.0
CCOc1ncccc1C(=O)Nc1cc(C(F)(F)F)ccc1N1CCOCC1	-29.8%	-23.6%	-26.6%	-67.2*
COc1ccc(NC(=O)c2cc(-c3ccncc3)nc3ccc(Br)cc23)cc1OC	31.3%	13.1µM*	12.6µM*	-89.7*
CCOC(=O)Cn1nnnc1CN(Cc1cccs1)Cc1cc2cc(C)ccc2[nH]c1=O	.	-15.1%	27.1%	-26.4
COc1ccc2[nH]cc(C(=O)CN3CC(C)CC(C)C3)c2c1 (centres undefined)	18.6%	-6.1%	-10.6%	55.6
CN(C)S(=O)(=O)N(CC(=O)NCc1ccccc1)c1ccccc1	-1.5%[5.75 µM]	25.0%	12.9%	40.6
CCOC(=O)C(C)N1C(=O)S/C(=C/c2cc(C)n(-c3ccccn3)c2C)C1=O (centres undefined)	.	22.6%	10µM*	24.1
O=C(NCCN1CCOCC1)c1cc2ccccc2oc1=O	?	44.6%	3.16µM*	-20.2
Cc1cccc(C)c1OCCn1c(C2CC(=O)N(Cc3ccc(F)cc3)C2)nc2ccccc21 (centres undefined)	.	.	.	-6.7
CCn1c2ccccc2c2cc(N=C3SC(CC(=O)Nc4ccccc4OC)C(=O)N3CCOC)ccc21 (centres undefined)	?	9.28µM*	-31.8%	59.8
CCOC(=O)[C@]12CCC=C1N(Cc1ccccc1)C(=O)[C@H](CC(=O)N1CCOCC1)C2	.	.	.	20.5
CCCNS(=O)(=O)c1ccc(OCC(=O)N2CCN(Cc3ccc4c(c3)OCO4)CC2)c(C)c1	?	8.9%	7.94µM*	?
O=C(O)Cc1c(C(=O)O)nnn1-c1cccc(C(F)(F)F)c1	?	-14.7%	8.5%	-2.7
O=C(O)CC(c1cccc(Cl)c1)n1cccc1 (centres undefined)	.	5.4%	11.2µM*	-11.9
CCS(=O)(=O)c1nc(S(=O)(=O)c2ccc(C)cc2)c(NCc2ccccc2Cl)s1	.	.	.	5.6
O=C(c1ccco1)N1CCN(c2ncnc3c2[nH]c2ccccc23)CC1	5.1%	?	.	.
O=[N+]([O-])c1ccccc1-c1cc(-c2ccccc2)cc(-c2ccccc2)[n+]1Cc1ccccc1Cl	?	0.928µM*	3.55µM*	-96.8*
Cc1ccc(NS(=O)(=O)c2ccc3c(c2)oc(=O)n3C)cc1	2.62µM*	1.0%	-6.6%	-63.3*
Fc1ccc(C(NCCc2ccccc2)c2nnc(-c3ccccc3Cl)o2)cc1 (centres undefined)	.	.	.	-5.0
Cc1cc(C(C)(C)C)oc1C(=O)N(CC(=O)NC1CCCC1)Cc1ccccc1Cl	9.28µM*	?	?	-27.8
CC(c1ccccc1)N1CCn2c(nc3cc(NC(=O)c4cccs4)ccc32)C1 (centres undefined)	.	?	10µM*	-73.2*
